# An excerpt weighted towards active compounds, which were near 18% of everything screened.
# CtBP-E1A inh – blocks the CtBP interaction with E1A | AID 651724 | activity change, % (no concentration beside the values) | AlphaScreen GST-E1A/His-CtBP binding, 1536-well; hits give low values | 340,000 tested, 0.49% active; in the data active = activity change below about -65%; inconclusive = mostly about -30% to -63%
#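 Protein mix (5X: 125 nM each GST-E1A, His-CtBP) was incubated with pinned compound 2 h at 37 deg C in dark, in 50 mM Tris pH 8.0 buffer with 300 mM NaCl. Glutathione donor and nickel acceptor beads followed; AlphaScreen signal read after 1 h.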
# IL-1B inflam inh – inhibitors of inflammasome signaling (IL-1 beta secretion). THP-1 LPS/ATP IL-1B secretion, AlphaLISA, 16 h; hits give low values. activity change, % at 57.5 µM. 360,000 tested, 4.7% active; in the data active = activity change below about -50%; inconclusive = mostly about -30% to -49%
#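 Secreted IL-1B measured by AlphaLISA bead assay after 16 h compound exposure of THP-1 cells; compounds (final up to 57.5 uM) added 1 h before LPS (250 ng/mL) and ATP (1.25 mM) stimulation; lower signal means less secretion.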
# TDP1 cell noCPT – qHTS for Inhibitors of human tyrosyl-DNA phosphodiesterase 1 (TDP1): qHTS in cells in absence of CPT | DT40 Tdp1-/- hTDP1 cells, no CPT, ATP luminescence, 48 h | Potency, µM (series often up to 46.2 µM), without a hit: top-dose activity change, negative = growth inhibition, usual class: inhibitors | 420,000 tested, 15% active; note: potency is the fitted concentration of half-maximal effect; nearly all actives have a fitted effect of over 55% in size
#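 Luminescent ATP content (CellTiter-Glo) served as the growth readout. Knockout chicken DT40 cells expressing human TDP1 were exposed to compounds without camptothecin for a minimum 48 hr at 37 °C.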
# Six1-Eya2 inh – inhibitors of human Six1/Eya2 interaction; Q15475+O00167; AlphaScreen GST-Six1/His-Eya2 binding, biochemical; hits give low values; activity change, % (concentration not given with the values); 360,000 tested, 0.56% active; in the data active = activity change below about -65%; inconclusive = mostly about -30% to -63%
#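 Six1/Eya2 binding was read as AlphaScreen signal after compounds were pinned into GST-Six1 plus His-tagged Eya2 (5X stock 250/500 nM) in pH 8.0 Tris/NaCl/TCEP buffer, beads added, then incubated 1 h, 37 C, dark.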
# TDP1 cell CPT – DT40-hTDP1 cell growth loss with CPT | 420,000 tested, 12% active | chicken DT40 Tdp1-/-;hTDP1 cells + 20 nM CPT, ATP luminescence, 48 h | Potency, µM (highest dose often 46.2 µM), for inactives: at the highest dose activity change, negative = growth inhibition, usual class: inhibitors | AID 686979; note: potency is the fitted concentration of half-maximal effect; nearly all actives have a fitted effect of over 55% in size
#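 Chicken DT40 Tdp1-/- cells stably complemented with human TDP1 were seeded at 400 cells/well in medium containing 20 nM camptothecin, exposed to pin-transferred compounds, and grown at 37 °C for at least 48 hr. Viability was read as ATP luminescence.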
# TDP1 block – inhibitors of human tyrosyl-DNA phosphodiesterase TDP1. Q9NUW8. recombinant TDP1, AlphaScreen DNA substrate cleavage. Potency, µM (top dose mostly 130 µM), inactives show top-dose activity change, negative = inhibition, hits mostly inhibitors. 350,000 tested, 0.28% active; note: potency is the fitted concentration of half-maximal effect; nearly all actives have a fitted effect of over 40% in size
# Target sequence (Q9NUW8 whole entry, looked up): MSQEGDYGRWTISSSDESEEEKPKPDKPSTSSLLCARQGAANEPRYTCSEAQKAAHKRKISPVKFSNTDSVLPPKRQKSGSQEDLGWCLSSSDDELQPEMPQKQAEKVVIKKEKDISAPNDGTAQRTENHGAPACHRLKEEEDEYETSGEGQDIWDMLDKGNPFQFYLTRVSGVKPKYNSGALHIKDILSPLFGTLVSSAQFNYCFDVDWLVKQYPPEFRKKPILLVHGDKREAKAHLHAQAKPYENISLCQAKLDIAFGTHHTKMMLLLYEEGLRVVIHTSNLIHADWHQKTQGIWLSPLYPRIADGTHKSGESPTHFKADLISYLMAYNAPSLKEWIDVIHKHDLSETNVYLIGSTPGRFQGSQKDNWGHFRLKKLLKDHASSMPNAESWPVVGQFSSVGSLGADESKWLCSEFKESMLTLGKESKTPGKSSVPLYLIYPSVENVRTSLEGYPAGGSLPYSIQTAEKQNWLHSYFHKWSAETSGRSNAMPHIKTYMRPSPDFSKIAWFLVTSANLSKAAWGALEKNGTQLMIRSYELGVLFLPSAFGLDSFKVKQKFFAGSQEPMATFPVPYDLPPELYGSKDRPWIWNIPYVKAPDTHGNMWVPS
#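 Recombinant E. coli-expressed Tdp1 (1 nM) preincubated with compound 15 min at RT, then 5'-biotin/3'-phosphotyrosine-FITC DNA substrate (15 nM) added for 5 min. AlphaScreen beads (10 ug/ml) added, 10 min RT; tyrosine-FITC cleavage read as signal loss.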
# An asterisk follows results filed as active; ? = inconclusive; nt = not tested or not shown; ! = not confirmed by another sample; [ ] = remark or other dose. Unless noted, calls come from the whole dose curve; as a rule, active = well fitted curve in the direction sought with a large enough effect; inconclusive = small, poorly fitted or top-dose-only effect, or another doubt; inactive = no such curve, though single readings can be large; an effect the other way counts as inactive or inconclusive. % is set by controls: 0 for no effect and ±100 for the full control effect.
SMILES,CtBP-E1A inh,IL-1B inflam inh,TDP1 cell noCPT,Six1-Eya2 inh,TDP1 cell CPT,TDP1 block
COc1ccc(OCC(O)Cn2c(NCCO)nc3c2c(=O)n(C)c(=O)n3C)cc1 (centres undefined),nt,nt,10.3µM*,nt,9.2µM*,nt
Cc1ccc(Cn2cc(C(=O)c3ccc(F)cc3)c(=O)c3cc4c(cc32)OCO4)cc1,nt,nt,?,nt,?,8.1%
C[C@@H]1CN([C@H](C)CO)C(=O)c2cc(NC(=O)Nc3ccc(C(F)(F)F)cc3)ccc2O[C@H]1CN(C)C(=O)Nc1ccc(F)cc1,-2.5,-61.5*,?,-7.7,?,nt
C[n+]1c2n(c3ccccc31)N=C(c1ccc(Cl)cc1)CS2,-0.9,-74.3*,0.92µM*,-2.5,1.16µM*,0.0%
CC(=O)c1ccc(N2CCN(C(=O)C3CCCN(c4ncnc5c4nc4n5CCCCC4)C3)CC2)cc1 (centres undefined),-20.8,0.0,14.6µM*,-3.5,14.6µM*,5.8%
O=C(c1sc2cc([N+](=O)[O-])ccc2c1Cl)N1CCCCC1,-10.9,?,?,-22.8,-2.4%,5.8%
Nc1cccc(Nc2ccccc2)c1,-2.3,19.7,1.5%,1.2,0.5%,12.0%
COC(=O)c1ccccc1NC(=O)CCc1c(C)nc2cc(-c3ccc(Cl)cc3)nn2c1C,nt,nt,?,nt,?,2.3%
O=C(CCSCc1ccccc1F)N1CCN(c2ccccn2)CC1,7.5,15.7,-21.5%,-6.9,-16.5%,4.3%
CCc1c(O)nc(SCC(=O)NC(C)(C)C)n(-c2ccccc2)c1=O,4.3,2.9,-1.1%,4.5,-10.9%,1.0%
O=C(N/N=C/c1ccccn1)c1cc(-c2ccc(Cl)s2)[nH]n1,?,-2.6,16.4µM*,?,23.1µM*,0.5%[0.0935 µM]
CNc1c(N)n(Cc2ccccc2)c(=O)[nH]c1=O,8.0,-2.6,-3.2%,0.9,4.0%,4.0%
CCN(CC(=O)Nc1c(F)cccc1F)C(=O)CCc1nc2cc(S(=O)(=O)N(C)C)ccc2n1CC,5.0,-2.1,-15.4%,1.4,-22.6%,0.5%
OC(CN1c2ccccc2Sc2ccccc21)Cn1nnc2ccccc21 (centres undefined),-5.0,?,20.6µM*,-7.8,?,2.6%
CC1=C(CC(=O)O)c2cc(F)ccc2/C1=C\c1ccc(S(C)=O)cc1 (centres undefined),-0.2,12.8,?,1.4,11.9µM*!,9.5%[56.1 µM]
CCOC(=O)C1CCCN(S(=O)(=O)c2ccc(F)c(C(=O)Nc3ccc(F)c(F)c3)c2)C1 (centres undefined),-4.0,-66.2*,16.4µM*,0.0,23.1µM*!,2.6%
COC(=O)[C@]12CCCCC=C1N(CCc1ccc(OC)c(OC)c1)C(=O)[C@H](CC(=O)NCCC(C)C)C2,-5.7,?,?,-10.8,?,nt
O=C(COc1cccc2ccccc12)N/N=C/c1ccc(Sc2nc3ccccc3s2)o1,-8.9,-5.4,20.6µM*,-9.7,?,-6.1%
CC(=O)c1c(C)[nH]c(C(=O)OCc2ccc([N+](=O)[O-])cc2)c1C,-14.9,19.9,?,-11.9,?,9.6%
Cc1ccc(NC(=O)CSc2ccc(-c3ccco3)nn2)c(C)c1,-2.6,4.7,?,-1.1,?,0.0%
CC(Sc1nncn1-c1ccccc1)C(=O)Nc1cccc([N+](=O)[O-])c1 (centres undefined),3.0,-10.2,?,7.4,?,-2.7%
COc1ccc(N2CCN(C(=O)COCc3cc(-c4ccc5c(c4)OCO5)on3)CC2)cc1,-15.2,-18.6,18.4µM*!,-0.4,?,4.4%
CCC1CN(S(=O)(=O)c2cc(-c3cc(C)no3)ccc2C)c2cc(Cl)ccc2O1 (centres undefined),nt,nt,23.1µM*,nt,13µM*,0.0%
